Results taken from the antibiotic and cytotoxicity screens of Wong et al. (2023).
Hit rate of the full screen: of about 39,000 compounds, about 1,500 (3.8%) were called active. What follows is part of a selection rich in actives, with near analogues and random picks from the rest.

Test system: HSkMC (human skeletal muscle cells)
Assay: cytotoxicity call (relative viability < 0.9)
Settings: 10 µM

| Structure (SMILES) | cytotoxicity call |
| --- | --- |
| OC1(c2ccc(Cl)c(C(F)(F)F)c2)CCN(CCCC(c2ccc(F)cc2)c2ccc(F)cc2)CC1 [listing 1 of 2 here] | active |
| Nc1[nH]ncc1-c1cc(Cl)ccc1Oc1cc(F)c(S(=O)(=O)Nc2cscn2)cc1Cl | inactive |
| C[C@H](CO)N1C[C@H](C)[C@@H](CN(C)S(=O)(=O)c2ccc(Cl)cc2)Oc2ccc(NC(=O)Cn3cnnn3)cc2CC1=O | inactive |
| CC[N+](CC)(CC)CCOc1ccc(/C=C/c2ccccc2)cc1 | inactive |
| C[C@H](CO)N1C[C@H](C)[C@@H](CN(C)S(=O)(=O)c2cccs2)OCCCC[C@H](C)Oc2ccc(NC(=O)Nc3ccc4c(c3)OCO4)cc2C1=O | active |
| C[C@H](CO)N1C[C@H](C)[C@H](CN(C)C(=O)Nc2cccc3ccccc23)Oc2ccc(NC(=O)Nc3ccc(F)cc3)cc2C1=O | inactive |
| C[C@H](CO)N1C[C@H](C)[C@@H](CN(C)Cc2ccc(C(=O)O)cc2)Oc2c(NS(=O)(=O)c3cn(C)cn3)cccc2C1=O | inactive |
| COc1ccc(NC(=O)Nc2ccc3c(c2)C(=O)N([C@@H](C)CO)C[C@@H](C)[C@H](CN(C)S(=O)(=O)c2ccc(F)cc2)OCCCC[C@@H](C)O3)cc1 | inactive |
| C[C@H](CO)N1C[C@H](C)[C@H](CN(C)C(=O)Nc2ccc(C(F)(F)F)cc2)Oc2c(NC(=O)Nc3ccc(C(F)(F)F)cc3)cccc2C1=O | active |
| O=C1CSC(/N=C/c2ccccc2O)=NN1 | active |
| C[C@H](CO)N1C[C@H](C)[C@H](CN(C)C(=O)Nc2ccc(F)cc2)Oc2ccc(NC(=O)CCCCCC(=O)Nc3ccccc3N)cc2C1=O | inactive |
| CCOC(=O)[C@H]1C/C=C/C[C@H](C(=O)OCC)C(=O)O[C@H]2[C@@H](OC)O[C@H](CO)[C@@H](OC(=O)Nc3ccc4c(c3)OCO4)[C@@H]2OC1=O | active |
| CC12CCC3c4ccc(O)cc4CCC3C1CCC2OC(=O)CCC1CCCC1 (centres undefined) | active |
| C[C@H]1CN([C@@H](C)CO)C(=O)c2cc(NC(=O)Cc3ccccc3)ccc2O[C@H]1CN(C)Cc1ccc(C(F)(F)F)cc1 | inactive |
| COc1ccc([Si](C)(C)[C@H]2[C@H](CCO)O[C@@]3(C(=O)N(Cc4ccccc4)c4ccc(N(C=O)c5ccccc5)cc43)[C@@H]2C)cc1 | inactive |
| COc1ccc(S(=O)(=O)Nc2ccc3c(c2)C(=O)N([C@@H](C)CO)C[C@H](C)[C@H](CN(C)Cc2ccc(-c4ccccc4)cc2)O3)cc1 | inactive |
| C[C@H](CO)N1C[C@H](C)[C@H](CN(C)C(=O)Nc2ccc3c(c2)OCO3)Oc2ccc(NC(=O)Nc3ccc(C(F)(F)F)cc3)cc2C1=O | inactive |
| COc1cccc(S(=O)(=O)N2C[C@H](O)COC[C@@H]3O[C@@H](CC(=O)NCCCN4CCOCC4)CC[C@H]32)c1 | inactive |
| Cc1ccccc1S(=O)(=O)N1C[C@H](O)COC[C@@H]2O[C@H](CC(=O)NCc3ccccc3Cl)CC[C@H]21 | inactive |
| C[C@@H]1CCCCO[C@H](CN(C)C(=O)c2ccccc2)[C@H](C)CN([C@@H](C)CO)C(=O)c2cc(NC(=O)Nc3ccc(F)cc3)ccc2O1 | inactive |
| OC1(c2ccc(Cl)c(C(F)(F)F)c2)CCN(CCCC(c2ccc(F)cc2)c2ccc(F)cc2)CC1 [listing 2 of 2 here] | active |
| C[C@H](CO)N1C[C@H](C)[C@@H](CN(C)S(=O)(=O)c2ccc(F)cc2)Oc2ccc(NS(=O)(=O)c3ccc(F)cc3)cc2CC1=O | inactive |

| Structure (SMILES) | cytotoxicity call |
| --- | --- |
| Cn1c(=O)[nH]c2nnc(-c3ccccn3)nc2c1=O | inactive |
| Cc1noc(C)c1S(=O)(=O)Nc1ccc2c(c1)C(=O)N([C@@H](C)CO)C[C@H](C)[C@@H](CN(C)Cc1ccc(Oc3ccccc3)cc1)O2 | inactive |
| C[C@@H]1CCCCO[C@H](CN(C)Cc2ccccc2)[C@@H](C)CN([C@H](C)CO)C(=O)c2cc(NC(=O)Nc3cccc4ccccc34)ccc2O1 | inactive |
| CO[C@H]1CN(C)C(=O)c2cc(NS(=O)(=O)c3cn(C)cn3)ccc2OC[C@@H](C)N(Cc2cccc(F)c2)C[C@H]1C | inactive |
| CC(=NNC(=O)c1nnn(-c2nonc2N)c1CN1CCC(C)CC1)c1cccc(Br)c1 | inactive |
| C[C@@H]1CCCCO[C@@H](CN(C)CC2CCCCC2)[C@H](C)CN([C@@H](C)CO)C(=O)c2cc(NC(=O)Nc3cccc4ccccc34)ccc2O1 | inactive |
| CC(C)NC(=O)Nc1cccc2c1O[C@H](CN(C)C(=O)Nc1ccc3c(c1)OCO3)[C@@H](C)CN([C@@H](C)CO)C2=O | inactive |
| C[C@@H]1CN([C@H](C)CO)C(=O)Cc2cc(NC(=O)Cc3ccccc3)ccc2O[C@H]1CN(C)Cc1ccc(C(F)(F)F)cc1 | inactive |
| C[C@@H]1CN([C@H](C)CO)C(=O)c2c(c3ccccc3n2C)-c2ccccc2CO[C@@H]1CN(C)C(=O)[C@H](C)c1ccccc1 | active |
| C[C@H]1CN([C@@H](C)CO)C(=O)c2c(c3ccccc3n2C)-c2ccccc2CO[C@@H]1CN(C)C(=O)c1cc(Cl)cc(Cl)c1 | inactive |
| COc1ccc(-c2cnc3c(c2)C(=O)N([C@H](C)CO)C[C@H](C)[C@H](CN(C)S(=O)(=O)c2cccs2)O3)cc1 | inactive |
| O=C(C[C@H]1CC[C@H]2[C@@H](COC[C@@H](O)CN2S(=O)(=O)c2ccc(Oc3ccccc3)cc2)O1)NCCN1CCCCC1 | inactive |
| C[C@@H]1CN([C@@H](C)CO)C(=O)c2cc(NS(=O)(=O)c3ccc(F)cc3)ccc2O[C@@H]1CN(C)CC1CC1 | inactive |
| CN1C(=O)CS(=O)(=O)[C@@H]1c1ccccc1 | inactive |
| C[C@H](CO)N1C[C@H](C)[C@H](CN(C)Cc2ccc(C(=O)Nc3ccccc3N)cc2)Oc2ccc(NC(=O)Nc3ccc(C(F)(F)F)cc3)cc2C1=O | active |
| C[C@H]1CN([C@@H](C)CO)C(=O)Cc2cc(NS(=O)(=O)c3ccccc3)ccc2O[C@H]1CN(C)Cc1ccc(Oc2ccccc2)cc1 | inactive |
| CC(=O)N[C@H]1[C@H](O[C@H]2CC[C@]3(C)[C@H]4CC=C5[C@@H]6CC(C)(C)CC[C@]6(C(=O)O[C@H]6OC[C@@H](O)[C@@H](O)[C@@H]6O)[C@@H](O)C[C@@]5(C)[C@]4(C)CC[C@H]3C2(C)C)O[C@H](CO[C@H]2OC[C@@H](O)[C@@H](O[C@H]3OC[C@@H](O)[C@@H](O)[C@@H]3O)[C@@H]2O)[C@@H](O[C@@H]2O[C@@H](C)[C@H](O)[C@@H](O)[C@H]2O[C@@H]2O[C@@H](C)[C@H](O)[C@@H](O)[C@H]2O)[C@@H]1O | inactive |
| CS(=O)(=O)[C@H]1CCNC1 | inactive |
| COc1ccc(S(=O)(=O)N(C)C[C@@H]2Oc3c(NC(=O)Nc4cccc5ccccc45)cccc3C(=O)N([C@@H](C)CO)C[C@H]2C)c(OC)c1 | active |
| O=C(C[C@H]1C[C@@H]2c3cc(NC(=O)c4ccc5c(c4)OCO5)ccc3O[C@@H]2[C@H](CO)O1)NCc1ccc(Oc2ccccc2)cc1 | inactive |
| COc1ccc(S(=O)(=O)Nc2ccc3c(c2)C(=O)N([C@H](C)CO)C[C@@H](C)[C@@H](CN(C)Cc2ccc(Oc4ccccc4)cc2)O3)cc1 | inactive |
| COc1cc(C(=O)O)ccc1NC(=O)[C@@H]1N[C@@H](CC(C)(C)C)[C@](C#N)(c2ccc(Cl)cc2F)[C@H]1c1cccc(Cl)c1F | active |

| Structure (SMILES) | cytotoxicity call |
| --- | --- |
| CCC1(O)C(=O)OCc2c1cc1n(c2=O)Cc2cc3cc(O)ccc3nc2-1 (centres undefined) | inactive |
| CC1=C(C)C(=O)C(CCCCCCCCCC[P+](c2ccccc2)(c2ccccc2)c2ccccc2)=CC1=O | active |
| C[C@@H]1CN([C@@H](C)CO)C(=O)c2cc(NC(=O)Nc3ccc(F)cc3)ccc2O[C@@H](C)CCCCO[C@@H]1CN(C)CC1CCCCC1 | active |
| COC1=CC(=O)c2ccccc2C1=O | inactive |
| C[C@H](CO)N1C[C@H](C)[C@@H](CN(C)Cc2ccc(Oc3ccccc3)cc2)Oc2ccc(NC(=O)Nc3ccc(F)cc3)cc2C1=O | inactive |
| C[C@H]1CCCCO[C@@H](CN(C)S(=O)(=O)c2cccs2)[C@@H](C)CN([C@@H](C)CO)C(=O)c2cc(NC(=O)C3CCCCC3)ccc2O1 | inactive |
| COc1ccc(S(=O)(=O)Nc2ccc3c(c2)C(=O)N([C@@H](C)CO)C[C@H](C)[C@H](CN(C)C(=O)NC2CCCCC2)OCCCC[C@H](C)O3)cc1 | inactive |
| COc1ccc(NC(=O)Nc2ccc3c(c2)CC(=O)N([C@@H](C)CO)C[C@@H](C)[C@@H](CN(C)Cc2ccc(Oc4ccccc4)cc2)O3)cc1 | inactive |
| CCCCCCCCC(=O)O | inactive |
| OC[C@@H]1CC[C@@H]2O[C@H](CCc3ccc(C#CCc4ccccc4)cc3)[C@H](n3cc(-c4ccccc4)nn3)C[C@@H]2O1 | inactive |
| C[C@@H](NC(=O)C[C@H]1C=C[C@H](NC(=O)CN2CCOCC2)[C@@H](CO)O1)c1ccccc1 | inactive |
| C[C@H]1CN([C@@H](C)CO)C(=O)Cc2cc(NS(=O)(=O)c3ccccc3)ccc2O[C@@H]1CN(C)Cc1ccc(Cl)c(Cl)c1 | inactive |
| COc1ccc(C#Cc2ccc([C@@H]3[C@@H](CO)N4CCCCN(S(=O)(=O)c5cn(C)cn5)C[C@@H]34)cc2)cc1 | active |
| O=C(O)C[C@@H]1CC[C@H]2[C@@H](COC[C@H](O)CN2S(=O)(=O)c2ccc(F)cc2)O1 | inactive |
| Cc1ccc(S[C@]2(C(=O)NC(C)C)CC(=O)N(C3CCCCC3)[C@@H]2c2ccc(CO)cc2I)cc1 | inactive |
| C=c1cc(C)ccc1=C1NN=C(NC(=O)CC)O1 | inactive |
| O=C(Nc1cccnc1)c1nc2ncccn2n1 | inactive |
| COCCNCc1ccc(-c2cc3nccc(Oc4ccc(NC(=O)C5(C(=O)Nc6ccc(F)cc6)CC5)cc4F)c3s2)nc1 | active |
| COCCOC(=O)N1C(=O)[C@@]2(c3cc(C#CCC(C(=O)OC)C(=O)OC)ccc31)[C@H](C(=O)N1CCc3cc(OC)c(OC)cc3C1)[C@H]1C(=O)O[C@H](c3ccccc3)[C@H](c3ccccc3)N1[C@@H]2c1ccccc1OCCO | inactive |
| COc1ccc(S(=O)(=O)N(C)C[C@H]2OCCCC[C@@H](C)Oc3ccc(NC(=O)c4ccccc4)cc3C(=O)N([C@H](C)CO)C[C@@H]2C)cc1 | inactive |
